Screen size: about 340,000 compounds; about 5,100 (1.5%) were called active. The entries come from a sample that favours actives as a whole. Values without a mark were called inactive.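 The calls were made as follows: active = mean Tm shift, scaled 0 neutral to 100 positive control, at about 1.3% or above, every replicate too (limit read from the data); inconclusive = no clear call, values can overlap the other calls; inactive = the rest.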
Each compound was assayed against Fibroblast growth factor 22 (Homo sapiens) (UniProt Q9HCT0) (assay: FGF22 ligand-induced thermal stabilization – biophysical, thermal shift, single point, FGF22 synaptogenesis inhibitor project, primary screen (AID 651658)). Conditions: recombinant FGF22 thermal shift, SYPRO orange fluorescence; at 9.99 µM; stronger effect = higher value; percent of sucrose octasulfate shift, DMSO zero.
Fibroblast growth factor 22 (Homo sapiens), sequence (Q9HCT0 whole entry, looked up): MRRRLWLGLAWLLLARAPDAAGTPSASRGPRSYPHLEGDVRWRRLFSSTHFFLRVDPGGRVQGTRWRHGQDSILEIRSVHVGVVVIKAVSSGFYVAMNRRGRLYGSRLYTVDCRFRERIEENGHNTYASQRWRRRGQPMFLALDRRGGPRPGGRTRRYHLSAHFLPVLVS

SMILES | activity (Tm shift, normalised)
Cc1cc(/C=N/NC(=O)c2cccnc2)c(C)n1CC(C)C | 43% (active)
CCCNC(=O)Nc1ccc2c(c1)C(=O)N(C)[C@H]1CC[C@H](CC(=O)NCC3CCCCC3)O[C@@H]1CO2 | -0.32%
COc1cc(NC(=O)COC(=O)c2cnc(C)cn2)c(C)cc1[N+](=O)[O-] | 43.3% (active)
Cc1oc(-c2ccccc2F)nc1CS(=O)CC(=O)NCCN1CCCCC1C (stereo not drawn) | -0.146%
C[C@H]1CN([C@@H](C)CO)S(=O)(=O)c2ccc(-c3ccccc3F)cc2O[C@H]1CN(C)C(=O)C1CC1 | 0.047%
O=C(N/N=C/c1ccc(OCc2ccccc2)cc1)c1ccc(O)cc1 | 2.5% (active)
CN1CCN(/N=C/c2ccc(C#N)cc2)CC1 | 0.346%
CCCN1C[C@@H](C)[C@@H](OC)CN(C)C(=O)c2ccc(NC(=O)Nc3cccc(F)c3)cc2OC[C@@H]1C | -0.405%
CCC(CC)NC(=O)/C=C/c1cccc([N+](=O)[O-])c1 | -0.166%
COC(=O)C1=C(C)N(C)C(=S)NC1c1ccccc1 (stereo not drawn) | 0.104%
C[C@H](CO)N1C[C@H](C)[C@@H](CN(C)C)Oc2ccc(N(C)C)cc2C1=O | 1.41% (active)
C[C@@H]1CN([C@H](C)CO)S(=O)(=O)c2ccc(C#CC3(O)CCCC3)cc2O[C@@H]1CN(C)C(=O)c1cccnc1 | -0.011%
O=[N+]([O-])c1ccc(NCCCO)c(C(F)(F)F)c1 | 0.215%
CNC[C@H]1Oc2ncc(-c3ccccc3F)cc2C(=O)N([C@H](C)CO)C[C@H]1C | -0.078%
Cn1c2c(c(=O)n(C)c1=O)C(c1cccc(F)c1)C(C#N)=C(N)O2 (stereo not drawn) | -0.167%
CS(=O)(=O)N1CC(=O)N2[C@@H](CO)[C@@H](c3ccc(C#CCC4CCCC4)cc3)[C@@H]2C1 | -0.002%
NS(=O)(=O)c1ccc2nc(NC(=O)C3=COCCO3)sc2c1 | -0.051%
Cc1ccc(NC(=O)c2cccnc2C(=O)Nc2ccc(C)cc2)cc1 | 0.363%
Cn1cnc(CCNC(=O)C[C@H]2CC[C@@H]3[C@H](COC[C@H](O)CN3C(=O)C3CC3)O2)c1 | -0.297%
CC(C)NC(=S)N1CCN(S(C)(=O)=O)CC1 | -0.113%
C[C@@H]1CN([C@H](C)CO)S(=O)(=O)c2ccc(C3=CCCC3)cc2O[C@@H]1CN(C)C(=O)C1CCC1 | 0.141%
Cn1nc(C(F)(F)F)c(-c2ccc(F)cc2)c1NC(=O)CSCC(=O)O | -0.085%
Cn1cc(C(=O)c2ccc(Cl)cc2Cl)cc1C(=O)NN | -0.308%
COC(=O)[C@@H]1[C@@H](CO)[C@@H]2Cn3c(ccc(-c4ccc(OC)cc4)c3=O)[C@@H]2N1C | 0.199%
O=C(C[C@@H]1C[C@@H]2c3cc(NC(=O)c4ccc5c(c4)OCO5)ccc3O[C@@H]2[C@H](CO)O1)NCCc1ccccc1 | 0.032%
Cc1cc(C)cc(N(CC(=O)NC2CCCC2)C(=O)CCC(=O)Nc2cc(C)on2)c1 | -0.343%

SMILES | activity (Tm shift, normalised)
CN(c1ccccc1)S(=O)(=O)c1ccc(C(=O)N2CCN(c3ccccc3Cl)CC2)cc1 | -0.343%
O=C(NN1C(=O)C2C3C=CC(O3)C2C1=O)c1ccncc1 (stereo not drawn) | 0.125%
CCc1ccccc1NC(=O)Cc1cn(C)c2ccccc12 | 43.6% (active)
NC(=O)Nc1ccc(C(=O)OCC(=O)NC2CCCc3ccccc32)cc1 (stereo not drawn) | 43% (active)
O=C(C[C@H]1CC[C@H]2[C@@H](COC[C@H](O)CN2S(=O)(=O)c2cccc(Cl)c2)O1)Nc1ccccc1 | 1.27% (active)
O=C(Cc1ccccn1)NCC[C@H]1CC[C@H](NC(=O)Nc2ccc(F)cc2)[C@@H](CO)O1 | 0.059%
Cc1ccc(NC(=O)CSc2nc(CSc3ccc(C)cc3)cc(=O)[nH]2)cc1 | 44% (active)
O=C(C[C@H]1C[C@@H]2c3cc(NS(=O)(=O)c4ccc(F)cc4)ccc3O[C@@H]2[C@@H](CO)O1)NCc1cccc(F)c1 | -0.007%
COCCN(C(=O)C(C)C)c1nnc(-c2ccc(C(C)(C)C)cc2)s1 | 1.53% (active)
O=C(c1ccccc1F)N1CC(=O)N2[C@H](C1)[C@H](c1ccc(-c3ccc(F)cc3)cc1)[C@@H]2CO | 1.26% (active)
CCOc1ncccc1C(=O)OCC(=O)Nc1cccc(S(=O)(=O)N2CCCCCC2)c1 | 0.065%
O=S(=O)(c1cccs1)N1CCCc2nc(-c3ccc(Br)cc3)ccc21 | 0.061%
C[C@@H]1CN([C@@H](C)CO)S(=O)(=O)c2ccc(/C=C/c3ccccc3)cc2O[C@H]1CN(C)C(=O)C1CC1 | -0.835%
O=C(C[C@@H]1C[C@H]2c3cc(NC(=O)Nc4ccccc4F)ccc3O[C@H]2[C@@H](CO)O1)NC1CCCCC1 | 0.159%
CCC(=O)N1C[C@@H](C)[C@H](OC)CN(C)C(=O)c2ccc(NC(=O)NC(C)C)cc2OC[C@H]1C | -0.086%
COc1ccc2c3c([nH]c2c1)[C@H](CO)N(C(C)=O)CC31CN(S(=O)(=O)c2cccs2)C1 | -10.2%
O=C(CCC1CCCCC1)Nc1cc(C(F)(F)F)ccc1N1CCOCC1 | -0.247%
C[C@@H]1CN([C@H](C)CO)C(=O)c2cc(NC(=O)Nc3cccc4ccccc34)ccc2O[C@H]1CN(C)C(=O)Nc1ccccc1 | -0.15%
C[C@@H]1CCCCO[C@@H](CN(C)C(=O)CCCN(C)C)[C@@H](C)CN([C@H](C)CO)C(=O)c2cc(NC(=O)CCCN(C)C)ccc2O1 | -0.145%
COCCn1c(Cc2cccn2C)nnc1SCC(=O)Nc1nccs1 | 0.285%
CCOC(=O)C1=C(CC)OC(N)=C(C#N)C1c1ccc(F)cc1F (stereo not drawn) | 43.8% (active)
Cc1cccc(C)c1NC(=O)C1(N(C(=O)c2ccccn2)c2ccc(O)cc2)CCCCC1 | 43% (active)
COc1ccc(NC(=O)N(C)C[C@H]2Oc3cc(-c4ccncc4)ccc3S(=O)(=O)N([C@H](C)CO)C[C@H]2C)cc1 | 0.949%
O=C(Nc1ccc(Cl)cc1)C1c2cccc[n+]2CC(=O)N1Cc1ccc2c(c1)OCO2 (stereo not drawn) | -0.124%
Cc1cc(NS(=O)(=O)c2ccc(NC(=O)c3cccc(OC(F)F)c3)cc2)nc(C)n1 | 0.163%
Cc1ccccc1S(=O)(=O)N1C[C@@H]2N[C@H](C1)C2c1ccc(-c2cccc(C(=O)N(C)C)c2)cc1 (stereo partly drawn) | 0.138%

SMILES | activity (Tm shift, normalised)
C[C@H]1CCCCO[C@@H](CN(C)Cc2ccccc2)[C@@H](C)CN([C@@H](C)CO)C(=O)c2cc(NC(=O)Cc3ccccc3)ccc2O1 | -0.273%
COc1ccccc1CNC(=O)C[C@H]1C[C@@H]2c3cc(NC(=O)c4ccc5c(c4)OCO5)ccc3O[C@@H]2[C@H](CO)O1 | 0.258%
COc1ccc(S(=O)(=O)Nc2ccc3c(c2)C(=O)N([C@@H](C)CO)C[C@H](C)[C@H](CN(C)Cc2ccc(C(=O)O)cc2)OCCCC[C@@H](C)O3)cc1 | 2.26% (active)
C[C@H](CO)N1C[C@H](C)[C@H](CN(C)C(=O)Nc2ccc3c(c2)OCO3)Oc2cc(C#Cc3ccncc3)ccc2S1(=O)=O | -0.273%
O=C(O)CSCC(=O)Nc1ccc(C(F)(F)F)cc1 | 43% (active)
C[C@@H]1CN([C@H](C)CO)C(=O)c2cc(NS(=O)(=O)c3ccccc3)ccc2O[C@@H](C)CCCCO[C@H]1CN(C)C(=O)C1CCCCC1 | -0.338%
O=C(c1ccc(F)cc1)n1cc(C(=S)N2CCOCC2)c2ccccc21 | 43.1% (active)
CN1C(=O)c2cc(NC(=O)c3ccc(F)cc3)ccc2OC[C@H]2O[C@H](CC(=O)N3CCOCC3)CC[C@@H]21 | -0.26%
C/C(CC(=O)Nc1cccc(F)c1)=N\NC(=O)C(=O)NC1CCCCC1 | 43.7% (active)
O=C(Nc1c2c(nc3ccccc13)CCCC2)c1ccccc1Br | 44.2% (active)
O=C(COC(=O)c1ncc(Cl)c(Cl)c1Cl)NC1CCS(=O)(=O)C1 (stereo not drawn) | 0.023%
CCCC(=O)Nc1ccc2c(c1)OC[C@H](C)N(Cc1ccc(F)cc1)C[C@H](C)[C@H](OC)CN(C)C2=O | -0.11%
OC[C@H]1[C@H](c2ccc(-c3cccnc3)cc2)[C@H]2CN(Cc3ccccn3)CCCCN21 | 1.51% (active)
Cc1cc(C)n(CC(=O)Nc2ccc([N+](=O)[O-])cc2)n1 | -0.311%
CC(C)NC(=O)N(C)C[C@H]1Oc2ccc(NC(=O)CCCCCC(=O)Nc3ccccc3N)cc2C(=O)N([C@@H](C)CO)C[C@@H]1C | -0.213%
CCc1nnc(NC(=O)c2cccc(S(=O)(=O)N(C)c3ccc(OC)cc3)c2)s1 | 0.249%
Cc1cc(=O)[nH]c(SCC(=O)Nc2ccc(Br)cc2)n1 | -0.265%
COc1ccc(Cc2nnc(SCC(=O)c3cccc([N+](=O)[O-])c3)n2C)cc1 | 0.217%
CCCC#Cc1cnc2c(c1)C(=O)N([C@H](C)CO)C[C@H](C)[C@H](CN(C)C(=O)c1cnccn1)O2 | -0.197%
Cc1ccccc1-c1cnc2c(c1)C(=O)N([C@H](C)CO)C[C@@H](C)[C@H](CN(C)C(=O)c1cccnc1)O2 | 0.163%
O=C(Nc1cc(F)ccc1F)N[C@@H]1C=C[C@@H](CC(=O)N2CCc3ccccc3C2)O[C@@H]1CO | -0.137%
OCCC1CN(Cc2ccc(Oc3ncccn3)cc2)CCN1CCc1ccccc1 (stereo not drawn) | 0.032%
Cc1ccccc1-c1ccc2c(c1)O[C@H](CN(C)Cc1ccc(C(=O)O)cc1)[C@@H](C)CN([C@H](C)CO)S2(=O)=O | -0.18%
O=C(NC1CCCCC1)N1CC2(C1)[C@H](c1ccccc1)[C@@H](CO)N2S(=O)(=O)Cc1ccccc1 | -0.24%
C[C@H](CO)N1C[C@H](C)[C@H](CN(C)S(=O)(=O)c2cccs2)Oc2c(NC(=O)Nc3ccc4c(c3)OCO4)cccc2C1=O | -0.125%
Cc1cc(C(=O)Nc2ccc3c(c2)C(=O)N(C)[C@H]2CC[C@H](CC(=O)NCC(F)(F)F)O[C@@H]2CO3)no1 | -0.217%

Source: PubChem BioAssay AID651658 (Broad Institute, 2012)
